# Only a selection was taken, and hits are over-represented in it overall.
# Sfp inh: inhibitors of Bacillus subtilis Sfp phosphopantetheinyl transferase; 3.5% of 310,000 active; AID 1490; Potency, µM, for inactives: largest response in the series, negative = inhibition, hits mostly inhibitors; Biochemical Sfp PPTase activity, qHTS; Q9F4F7;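 also: the enzyme is Sfp with the accession as filed and its product quenches rhodamine fluorescence; 0% = enzyme reaction without inhibitor and -100% = no enzyme wells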
#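 After 15 min at room temperature with compound, 15 nM Sfp received 5 uM rhodamine-CoA plus 12.5 uM BHQ-2-ybbR (50 mM Hepes pH 7.6, 10 mM MgCl2). Rate came from the fluorescence difference over 30 min, ex 525/em 598 nm.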
# G9a block: G9a (human) methyltransferase inhibition; Q96KQ7; G9a H3K9 monomethylation, AlphaScreen, 2 h; Potency, µM (series often up to 102 µM), for the others: at the highest dose activity, negative = inhibition, hits mostly inhibitors; 8.8% of 350,000 active; AID 504332; also: % is scaled to controls: 0 for no effect and ±100 for the full control effect; nearly all actives have a fitted effect of over 75% in size
# Target sequence (Q96KQ7 913-1193 limits assumed): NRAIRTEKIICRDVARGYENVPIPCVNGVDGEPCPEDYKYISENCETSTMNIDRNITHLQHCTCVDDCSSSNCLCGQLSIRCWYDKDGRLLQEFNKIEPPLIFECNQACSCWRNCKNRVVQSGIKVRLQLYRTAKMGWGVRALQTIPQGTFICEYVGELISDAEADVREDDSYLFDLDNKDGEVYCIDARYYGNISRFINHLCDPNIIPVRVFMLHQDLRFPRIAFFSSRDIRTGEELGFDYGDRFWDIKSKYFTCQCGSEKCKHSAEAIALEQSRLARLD
#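 Enzyme 20 nM + cpd, 15 min RT; add b-H3K9 pep 500 nM / SAM 20 uM; 2 h RT; anti-H3K9me1 Ab 0.5 ug/mL + SA donor / anti-rabbit acceptor beads 20 ug/mL each, 10 min; AlphaScreen read.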
# ALOX12 inh: inhibitors of human 12S-lipoxygenase ALOX12 | purified 12hLO, xylenol orange hydroperoxide absorbance | 1.1% of 580,000 active | Potency, µM (top dose mostly 108 µM), for the others: at the top dose activity change, negative = inhibition, most hits filed as inhibitors | P18054; also: % is scaled to controls: 0 for no effect and ±100 for the full control effect
#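 Purified human 12hLO at 150 nM in 25 mM Hepes, 0.01% Triton X-100, pH 7.0, preincubated 15 min at room temperature with compound. Reaction started with 40 uM arachidonic acid, 30 min at room temperature. Hydroperoxide measured by Fe-xylenol orange, 573/405 nm absorbance ratio.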
# VDR inhibitor: blocks the human vitamin D receptor; VDR-SRC2-3 peptide fluorescence polarization, 2 h; 0.93% of 400,000 active; P11473; AID 504847; Potency, µM, inactives show max response, negative = inhibition, most hits filed as inhibitors; also: % is scaled to controls: 0 for no effect and ±100 for the full control effect
# Target sequence (P11473 whole entry, looked up): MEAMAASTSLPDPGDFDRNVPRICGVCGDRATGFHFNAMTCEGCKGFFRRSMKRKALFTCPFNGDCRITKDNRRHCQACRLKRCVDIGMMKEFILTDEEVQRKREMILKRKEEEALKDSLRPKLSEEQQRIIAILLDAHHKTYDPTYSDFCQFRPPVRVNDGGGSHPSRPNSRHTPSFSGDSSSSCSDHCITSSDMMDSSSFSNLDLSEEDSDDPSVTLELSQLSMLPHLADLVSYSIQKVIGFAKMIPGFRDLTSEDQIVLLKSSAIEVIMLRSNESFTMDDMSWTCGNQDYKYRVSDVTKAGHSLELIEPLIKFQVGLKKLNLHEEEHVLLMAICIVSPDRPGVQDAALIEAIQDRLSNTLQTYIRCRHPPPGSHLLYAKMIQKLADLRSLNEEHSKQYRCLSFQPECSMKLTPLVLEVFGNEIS
#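 Fluorescence polarization assay of small-molecule disruption of VDR binding to coregulator peptide SRC2-3. Compounds and controls pin-transferred, then read after 2 h incubation at ambient room temperature.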
# Glioma ERSR ind: induces the endoplasmic reticulum stress response in human glioma cells; U87-MG GRP78 promoter luciferase reporter, 16 h; Potency, µM, without a hit: at the top dose activation, actives largely listed as activators; 0.02% of 420,000 active; also: series mostly up to about 76 µM; % of control where 0% means no effect; nearly all actives have a fitted effect of over 35% in size
#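 ERSR induction read as luciferase luminescence (Bright-Glo, 10 min at room temperature) in stably transfected human U87-MG glioma cells exposed to compounds for 16 h, using GRP78 as sensor.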
# * marks the source's active call; other numbers are inactive results; i = inactive; ? = inconclusive; . = no result given; [ ] = remark or other dose. Calls follow the shape of the dose curve; as a rule, active = well fitted curve in the direction sought with a large enough effect; inconclusive = small, poorly fitted or top-dose-only effect, or another doubt; inactive = no such curve, though single readings can be large; an effect the other way counts as inactive or inconclusive. Potency is read from the fitted curve at half-maximal effect.
SMILES,Sfp inh,G9a block,ALOX12 inh,VDR inhibitor,Glioma ERSR ind
Cn1c(N)c(C(C[N+](=O)[O-])c2ccccc2Cl)c(=O)n(C)c1=O (stereo unspecified),.,.,?,?,-2%
O=C(O)c1cccc(N2C(=O)C3CC=C(Cl)CC3C2=O)c1 (stereo unspecified),-5%,45µM*,4%[57.4 µM],?,-4%
Cc1ccc2c(C)c(CCC(=O)N3CCC(C(=O)N4CCCCC4)CC3)c(=O)oc2c1,.,.,2%,.,.
O=S(=O)(Nc1ccc(-c2cn3c(n2)SCC3)cc1)c1cccs1,5%,35µM*,-4%,-1%,1%
Cc1onc(-c2ccccc2Cl)c1C(=O)Nc1ccccc1C(N)=O,11%,-8%[59 µM],i,0%,0%
O=C(NNC(=O)C1CCCCC1)c1ccccc1Br,.,.,22%,.,.
Cn1c(=O)n(C)c2cc(NS(=O)(=O)c3ccc(F)cc3)c(NCc3ccccc3)cc21,.,11µM*,-75%,21%,2%
Cc1cccc(S(=O)C(c2ccccc2)c2ccccc2)c1 (stereo unspecified),.,.,?,6%,-1%
SC1CCCC1,.,.,1%[176 µM],.,.
O=C(NC(=S)Nc1ccc(CN2CCOCC2)cc1)c1ccc([N+](=O)[O-])cc1Cl,-15%,50µM*,-9%,-14%,-1%
O=C(NNC(=O)c1csc(-c2ccccc2)n1)c1ccccc1,.,.,8%,.,-2%
COCc1c(C(=O)N(C)Cc2ccccc2N2CCCC2)oc2ccccc12,.,50µM*,-19%,-19%,1%
CCOC(=O)c1c(N)sc(C(O)(C(F)(F)F)C(F)(F)F)c1-c1ccc(OC)cc1OC,-5%,79µM*,9%,-3%,-3%
CC(=O)C1=C(O)C(=O)N(Cc2ccccc2)C1c1ccc(F)cc1 (stereo unspecified),24%,13%,-18%,-3%,-5%
Cc1ccc(C2=C(O)C(=O)N(Cc3ccccn3)C2c2ccccc2)cc1 (stereo unspecified),.,.,4%,.,.
COc1ccc(NC(=O)CN(C)C(=O)c2cc(-c3ccco3)nc3ccccc23)cc1,.,-3%[0.501 µM],?,-6%,-3%
c1ccc(OCCN2CCC(c3nc4ccccc4s3)CC2)cc1,.,.,5µM*,.,.
Cc1c(NC(=S)NC(=O)COc2ccccc2)c(=O)n(-c2ccccc2)n1C,8%,21%[59 µM],-13%,-10%,-2%
O=C(Cc1cnn(-c2ccccc2)c1)c1ccc(O)c(O)c1O,32µM*,13µM*,?,-2%,4%
CN(C)c1ccc(NS(=O)(=O)c2ccc(-c3csnn3)cc2)cc1,9%,40µM*,?,-16%,-2%
CNC(=O)CCn1ncc2cc(OCc3ccccc3-c3cccc(NC(C)=O)c3)ccc21,.,.,51%,.,.
O=C(C1CCCCC1)N1CCC2(CC1)NC(=O)N(c1cccc(F)c1)N2,.,.,1.4µM*,.,.
O=S1(=O)c2ccccc2N=NN1Cc1ccc(Cl)cc1,50µM*,0.63µM*,-48%,-6%,-4%
Cc1ccc(C)c(N(C(=O)Cn2nnc3ccccc32)C(C(=O)NCc2ccco2)c2ccncc2)c1 (stereo unspecified),2%,-30%[12.7 µM],25%,14%,-4%
C/C(=N\Nc1ccc(F)cc1F)c1ccc(N2CCOCC2)cc1,4%,7.9µM*,?,-9%,2%
SMILES,Sfp inh,G9a block,ALOX12 inh,VDR inhibitor,Glioma ERSR ind
CCOc1ccc(CCNC(=O)CCc2c(C)nn(C)c2C)cc1OCC,.,.,9%,.,.
Cc1ccc(NCc2ccccc2O)c(C)c1,10%,45µM*,19%,19%,-1%
COC(=O)CCc1c[nH]c2ccc([N+](=O)[O-])cc12,.,.,-5%,-1%,1%
O=C(c1ccncc1)N1CC2CCC(C1)N2Cc1ccc(-c2ccccc2)cc1,.,.,67%,.,.
O=C1C=CC(=O)C(CNc2ccc(C(=O)OCc3ccccc3)cc2)=C1,.,.,16µM*,?,-4%
O=C(CN(c1cc(Cl)cc(Cl)c1)S(=O)(=O)c1ccccc1)N1CCCC1,.,.,7%,.,.
CC(C)c1ccc(NC(=O)CN2CCN(C(=O)c3cccs3)CC2)cc1,.,.,9%,.,.
Cc1ccc2nsnc2c1NC(=S)NC(=O)c1ccco1,50µM*,3.2µM*,?,-8%,-4%
CC(=O)Nc1nc(C)cs1,13%,7%,4%,12%,-4%
O=C(CSc1nc(-c2ccc(F)cc2)nc2ccc(F)cc12)Nc1cccc(C(=O)O)c1,-9%,22µM*,?,2%,-7%
O=C(N/N=C/c1ccc2c(c1)OCO2)c1cc(-c2ccc(F)cc2)nc2ccccc12,45µM*,3%,-1%,-11%,-1%
CCOc1ccc(N=Nc2c(C)[nH]n(-c3ccccc3)c2=O)cc1,?,1%[0.501 µM],?,6%,2%
O=[N+]([O-])c1cc([N+](=O)[O-])c2cc3ccccc3nc2c1,-6%,?,-22%,?,-6%
CCCc1cc(C(=O)Nc2ccccc2SC)cs1,.,.,-6%,.,.
CCN(CC)CC(=O)N1CCN(c2nc(C(C)C)c3c(c2C#N)CC(C)(C)OC3)CC1,.,.,-24%,.,.
CN(C)S(=O)(=O)c1ccc(S(=O)(=O)N(CC(=O)Nc2ccccc2)CC2CCCO2)cc1 (stereo unspecified),-2%,32µM*,0%,-9%,-4%
CC(C)CCNC(=O)c1ccc2c(c1)NC(=O)C(CS(=O)(=O)Cc1cccc(Br)c1)N2 (stereo unspecified),.,13µM*,-30%,8%,-4%
Cc1ccc(/C=C/C(=O)NCc2cccs2)cc1,?,6%,-9%,-12%,7%
O=C(NC1CCCCNC1=O)c1cc(Cl)c2c(c1)OCCCO2 (stereo unspecified),.,.,119%,.,.
CN1C[C@@H](NC(=O)Nc2ccc(F)cc2F)C[C@H]1c1nc(-c2ccccc2)no1,.,.,27%[176 µM],.,.
CCOc1ccc2ncc(S(=O)(=O)c3ccccc3)c(N3CCN(c4ccc(OC)cc4)CC3)c2c1,-3%,?,-14%,8%,-6%
Cc1ccc(S(=O)(=O)N(CC(=O)NCc2ccco2)C2CCCCC2)cc1,-15%,?,?,8%,-5%
Cc1ccc(NC(=O)Nc2cccs2)cc1,18µM*,?,389%,-1%,2%
O=C(CSc1ccc2nnc(-c3ccc(F)cc3)n2n1)NCC1CCCO1 (stereo unspecified),-6%,20µM*,.,1%,-1%
CC1CN(c2ncnc3c2oc2ccccc23)CC(C)O1 (stereo unspecified),4%,50µM*,?,11%,3%
COc1ccccc1Nc1nnc(SCC(=O)N2CC(=O)Nc3ccccc32)s1,8%,50µM*,3%,3%,-3%
COc1ccc(NS(=O)(=O)c2ccc(OC)c(N(C)S(=O)(=O)c3ccc(Cl)cc3)c2)cc1,4%,50µM*,-3%,12%,0%
CCOc1ccccc1OCCCC(=O)Oc1ccc(-c2ccc(C#N)cc2)cc1,.,.,-23%,.,.
CC(=O)NC1C(=O)N(CCN2CCOCC2)c2ccc(C)cc21 (stereo unspecified),79µM*,20µM*,.,?,3%
CCC(C)OC(=O)c1ccc(-c2ccc(-c3ccc(C(=O)OC(C)CC)cc3)cc2)cc1 (stereo unspecified),.,.,-10%,.,.

# Screening data: PubChem BioAssay, National Center for Advancing Translational Sciences (NCATS)
